# Source: PubChem
# HT1080-NT tox – kills 2HG-producing HT-1080-NT fibrosarcoma cells | HT-1080-NT fibrosarcoma viability, CellTiter-Glo ATP luminescence, 48 h | Potency, µM (series often up to 46.1 µM), for inactives: at the top dose activity, negative = less viability, hits mostly cytotoxic | 360,000 compounds, 1.6% hits | AID 686970;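 further: NT is the 2HG producing partner of a matched IDH1 knockdown line; potency means the concentration at half of the fitted maximal effect; 0% = DMSO-treated cells and -100% = media-only wells without cells; nearly all actives have a fitted effect of over 55% in size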
#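 Read-out is CellTiter-Glo luminescence after 10 minutes at room temperature, following 48 hours' compound treatment of HT-1080-NT cells (750 cells/well, RPMI, 5% FBS, 37 degrees C).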
# IL1B secr inh – inhibitors of inflammasome signaling (IL-1 beta secretion); AID 743279; THP-1 LPS/ATP IL-1B secretion, AlphaLISA, 16 h; active compounds read low; activity change, % at 57.5 µM; 360,000 compounds, 4.7% hits; in the data active means activity change below about -50%; inconclusive means mostly about -30% to -49%
#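 THP-1 cells pretreated 1 hr with compounds (up to 57.5 uM final), then stimulated with LPS (250 ng/mL final) plus ATP (1.25 mM final); secreted IL-1B measured by AlphaLISA after 16 hr, decreased signal indicating inhibition.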
# HT1080 IDH1KD tx – kills HT-1080 cells with IDH1 knockdown. HT-1080 IDH1 knockdown viability, ATP luminescence, 48 h. AID 686971. Potency, µM (doses to about 46.1 µM), without a hit: at the top dose activity, negative = toxicity, usual class: cytotoxic. 360,000 compounds, 2% hits;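 further: potency means the concentration at half of the fitted maximal effect; 0% = DMSO wells and -100% = cell-free medium wells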
#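 Knockdown cells (IDH1KD HT-1080) received compounds 2 h after plating at 750 cells/well and were kept 48 h at 37 °C in 5% FBS RPMI. A CellTiter-Glo luminescence read gave % activity for curve fitting.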
# DT40 TDP1 no CPT – qHTS for Inhibitors of human tyrosyl-DNA phosphodiesterase 1 (TDP1): qHTS in cells in absence of CPT | 420,000 compounds, 15% hits | Potency, µM (titrated, usually from 46.2 µM), inactives show at the top dose activity change, negative = growth inhibition, most hits filed as inhibitors | DT40 Tdp1-/- hTDP1 cells, no CPT, ATP luminescence, 48 h; further: potency means the concentration at half of the fitted maximal effect; nearly all actives have a fitted effect of over 55% in size
#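 Camptothecin absent (DMSO only). Human TDP1-complemented DT40 knockout cells, 400 cells/well, 37 °C for minimum 48 hr; ATP measured via CellTiter-Glo, 30 min dark incubation, luminescence.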
# TDP1 cell CPT – DT40-hTDP1 cell growth loss with CPT; chicken DT40 Tdp1-/-;hTDP1 cells + 20 nM CPT, ATP luminescence, 48 h; Potency, µM (titrated, usually from 46.2 µM), for inactives: at the highest dose activity change, negative = growth inhibition, most hits filed as inhibitors; 420,000 compounds, 12% hits; further: potency means the concentration at half of the fitted maximal effect; nearly all actives have a fitted effect of over 55% in size
#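 Cell growth measured by CellTiter-Glo luminescence after a minimum 48 h, 37 C compound exposure with 20 nM CPT in Tdp1-knockout DT40 cells stably expressing hTDP1, seeded 400/well; qHTS titration format.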
# * hit, by the source's call; u = inconclusive; x = no result shown; ! = a repeat was not active; [ ] = remark or other dose. Most compounds without a hit are left out; they make up all but 19% or so of the library. Unless noted, the call rests on the fitted dose curve; in most records, active means well fitted curve in the direction sought with a large enough effect; inconclusive means small, poorly fitted or top-dose-only effect, or another doubt; inactive means no such curve, though single readings can be large; an effect the other way counts as inactive or inconclusive. Unless noted, on the % scale 0 is the no-effect control and ±100 the full control effect.
SMILES,HT1080-NT tox,IL1B secr inh,HT1080 IDH1KD tx,DT40 TDP1 no CPT,TDP1 cell CPT
O=C(C[N+]12CN3CN(CN(C3)C1)C2)c1ccc(O)c(O)c1,x,x,x,u,10µM*
O=C(CSc1nnnn1-c1cccc2ccccc12)Nc1ccc(C(=O)O)cc1,10.5%,23.7,9.1%,1.5%,17.4%
Cc1nnc(SCCn2c(N(C)Cc3ccccc3)nc3c2c(=O)n(C)c(=O)n3C)s1,8.4%,6.8,3.4%,11.2µM*,u
CCCC[C@@H]1CNCCN1CCc1cc(C(F)(F)F)cc(C(F)(F)F)c1,0.0%,-61.3*,-9.3%,20.6µM*,u
O=C1CN(Cc2cc(=O)oc3cc4c(cc23)CCC4)CCN1,-5.6%,3.8,-9.5%,5.2%,12.7%
CC(OC(=O)CCc1ccccc1)C(=O)Nc1ncc(Cl)cc1Cl (stereo not drawn),-1.0%,2.5,5.2%,14.1%,9.2%
COc1ccc(C(=O)OCN2C(=O)c3ccccc3C2=O)cc1,6.1%,42.8,18.1%,7.2%,5.1%
Cc1ccc(C)c(N2CCN(C(=O)c3cccc(-n4c(C)nc5cccnc54)c3)CC2)c1,x,x,x,13µM*,7.31µM*
COc1ccc(CCC(=O)NCc2nc3cccnc3n2Cc2ccc(OC)cc2)cc1,x,x,x,-15.3%,-8.6%
CCOC(=O)[C@]12CCCC=C1N(Cc1ccc3c(c1)OCO3)C(=O)[C@H](CC(=O)NCC1CCCCC1)C2,u,21.5,u,u,u
CCc1cccc(NS(=O)(=O)c2ccc3c(c2)N(CC(=O)OC)C(=O)CS3)c1,x,x,x,u,18.4µM*
CCCOc1ccc2oc(=O)c3c(c2c1)CCCN3C(=O)CN1CCc2ccccc2C1,u,39.7,-1.1%[9.24 µM],23.1µM*,u
CCc1ccc(OCC(=O)Nc2ccc3c(c2)OCCO3)cc1,8.5%,1.3,-1.9%,-15.1%,-10.8%
COc1cc(NC(=O)c2cnc(N)o2)cc(C(=O)Nc2cccc(C(F)(F)F)c2)c1,-15.9%,-21.3,-18.7%,13µM*!,20.6µM*!
Cc1ccc(-n2c(C)nnc2SCC(=O)NNC(=O)c2ccco2)cc1,9.3%,-8.0,12.6%,-23.3%,10.6%
CCCCOc1ccc(C2=NC(c3ccncc3)=Nc3ccc(OCC)cc3N2)cc1,x,x,x,u,16.4µM*
CCC1([N+](=O)[O-])COC(c2ccc(Cl)cc2)OC1 (stereo not drawn),-2.6%,22.3,2.1%,-23.5%,-25.9%
CC(C)Cn1c(CN(C)Cc2ccccc2)nc2c1c(=O)n(C)c(=O)n2C,-1.1%,28.4,-4.8%,7.31µM*,6.51µM*
N#CCCN1CCn2c1nc1ccccc12,13.0%,15.7,6.7%,-7.9%,3.5%
CCc1cc2c(=O)c(-c3cnn(-c4ccccc4)c3)c(C)oc2cc1OCC(=O)Nc1ccc(F)c(F)c1,7.4%,0.0,13.3%,9.2µM*,14.6µM*
CC(C)c1ccc(/C=C2\SC(=S)N(CCC(=O)N3CCCCC3CCO)C2=O)cc1 (stereo not drawn),-3.5%,-51.3*,-1.0%,20.6µM*,u
O=C(Nc1ccc(-c2noc(CCc3ccccc3)n2)cc1)c1ccco1,u,-4.9,u,u,18.4µM*
CCCNC(=O)c1cc(C2CCCN(C(=O)c3cc(F)ccc3C)C2)on1 (stereo not drawn),11.0%,19.1,1.4%,-15.6%,u
CCCn1c(C(C)Nc2nc(C)cs2)nc2cc(Cl)c(Cl)cc21 (stereo not drawn),-5.4%,-8.3,-10.8%,u,u
COc1ccc(OC)c(C(=O)CCCCC(=O)c2cc(OC)ccc2OC)c1,-7.1%,6.5,1.3%,18.4µM*,u
SMILES,HT1080-NT tox,IL1B secr inh,HT1080 IDH1KD tx,DT40 TDP1 no CPT,TDP1 cell CPT
CCOC(=O)C1=C[C@@H](C(C)(C)C)N(S(=O)(=O)c2ccc(C)cc2)[C@H]1c1ccc(C)cc1,u,50.9,13µM*,11.6µM*,13µM*
COc1ccc(Br)cc1CN(C)C(=O)c1cc(Cl)c2c(c1)OCCO2,-9.3%,-26.3,-26.1%,20.6µM*,u
COC(=O)CC1C(=O)NCCN1C(=O)CN1Cc2ccccc2OC(c2ccccc2)C1 (stereo not drawn),x,x,x,-14.3%,-5.0%
COc1cc(/C=C/c2noc(-c3ccccc3O)n2)cc(OC)c1OC,-12.5%,13.9,-14.4%,u,1.9%
COc1ccccc1Nc1c2c(nc3ccccc13)CCC2,u,5.0,u,16.4µM*,18.4µM*
Oc1ccc(Br)cc1-c1ccnn1-c1ccccc1,u,-1.3,7.31µM*,10.3µM*,20.6µM*
CN1c2ccccc2C2(C)CCCC3=Cc4cc([N+](=O)[O-])cc([N+](=O)[O-])c4OC312 (stereo not drawn),-1.5%,-1.7,-5.3%,23.1µM*,14.6µM*
Nc1nonc1C(=Nc1ccc(Br)cc1)NO,-4.0%,-20.9,-15.1%,u,25.9µM*
COc1ccc(C(=O)Nc2ccccc2)cc1NC(=O)c1cccs1,-0.9%,5.4,5.2%,u,-30.0%
COc1ccc(NC(=O)c2oc3ccccc3c2NC(=O)c2ccco2)cc1,4.1%,x,u,18.4µM*,u
CCOc1ccccc1CNC(=O)c1cc(-c2ccc(Cl)s2)nc2ccccc12,x,x,x,13µM*,-76.6%
CCOc1ccc(-n2c(SCC(=O)N3CCc4ccccc43)nc3c([nH]c4ccccc43)c2=O)cc1,x,x,x,-10.1%,-24.6%
CCCCNC(=O)C[C@@H]1C[C@@]2(C(=O)OC)CCCCC=C2N(Cc2ccc3c(c2)OCO3)C1=O,-4.3%,-60.7*,2.2%,u,u
CCN(CC)S(=O)(=O)c1ccc(N2CCOCC2)c(NC(=O)c2cccc(C#N)c2)c1,3.3%,7.5,3.8%,-6.8%,-12.3%
CCOC(=O)N1CCN(C(=O)c2ccc3c(Cl)c4c(nc3c2)CCCC4)CC1,2.1%,-50.8*,1.5%,u,u
Cc1cc(=O)n2nc(N(C)CC(=O)NCc3ccc(Cl)cc3)sc2n1,x,x,x,-5.4%,u
C[C@H](CO)N1C[C@H](C)[C@@H](CN(C)S(=O)(=O)c2cn(C)cn2)OCc2cnnn2CCCC1=O,4.3%,-8.3,6.8%,2.8%,4.4%
CCOC(=O)C1CCCN(S(=O)(=O)c2cc(C(=O)OC)n(C)c2)C1 (stereo not drawn),-8.6%,20.5,-8.8%,16.4µM*,16.4µM*
S=C(NCC1CCCO1)Nc1ccc(Cl)cc1 (stereo not drawn),10.9%,6.6,14.6%,-23.4%,-13.4%
Cn1c(=O)n(C)c2cc(N3CCCCC3)c(NC(=O)c3cccc(Cl)c3)cc21,18.5%,35.6,9.0%,-25.5%,u
CCC/C=C/c1ccc(CN2C(C(C)C)C(=O)N(Cc3cn(Cc4ccco4)nn3)CCS2(=O)=O)cc1 (stereo not drawn),u,u,u,23.1µM*,u
